Screens: PubChem BioAssay, National Center for Advancing Translational Sciences (NCATS)
p53ts 32C kill = cytotoxicity in p53ts cells at permissive temperature; H1299-p53A138V at 32C, ATP luminescence viability, 24 h; Potency, µM (doses to about 46.1 µM), most hits filed as cytotoxic; 130,000 tested, 0.93% active; AID 924; note: nearly all actives have a fitted effect of over 55% in size
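H1299-p53 A138V cells (temperature-sensitive p53) exposed 24 h to up to 46 uM compound at 32C, where p53 is wild-type in conformation. Viability read as ATP luminescence and normalised to DMSO and 100 uM tamoxifen. AC50 fitted with the Hill equation.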
12-hLO inh = 12-hLO (ALOX12) enzyme inhibition; P18054; purified 12-hLO, xylenol orange hydroperoxide absorbance; Potency, µM (titrated, usually from 57.1 µM), actives largely listed as inhibitors; 150,000 tested, 0.12% active; note: nearly all actives have a fitted effect of over 55% in size
Target sequence (P18054 whole entry, looked up): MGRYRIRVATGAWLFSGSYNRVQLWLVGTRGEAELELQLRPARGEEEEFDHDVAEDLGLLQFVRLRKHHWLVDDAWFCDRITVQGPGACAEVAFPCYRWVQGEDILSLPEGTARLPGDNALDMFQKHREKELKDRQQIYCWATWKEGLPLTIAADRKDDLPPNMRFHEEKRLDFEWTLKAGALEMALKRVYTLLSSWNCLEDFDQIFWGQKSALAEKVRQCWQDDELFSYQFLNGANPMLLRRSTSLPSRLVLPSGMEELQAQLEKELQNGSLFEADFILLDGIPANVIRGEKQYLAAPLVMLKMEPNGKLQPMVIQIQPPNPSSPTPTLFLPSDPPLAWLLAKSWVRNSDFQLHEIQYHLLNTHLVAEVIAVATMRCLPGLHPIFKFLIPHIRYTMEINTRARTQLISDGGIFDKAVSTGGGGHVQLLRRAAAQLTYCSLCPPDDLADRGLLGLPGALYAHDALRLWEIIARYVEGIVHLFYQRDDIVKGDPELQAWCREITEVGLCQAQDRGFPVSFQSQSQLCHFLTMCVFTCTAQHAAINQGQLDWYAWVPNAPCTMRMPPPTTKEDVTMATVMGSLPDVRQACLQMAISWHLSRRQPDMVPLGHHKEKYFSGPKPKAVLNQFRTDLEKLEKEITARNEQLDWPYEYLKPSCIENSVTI
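150 nM 12hLO, 25 mM Hepes pH 7.0 + 0.01% Triton X-100; cpd preinc 15 min RT; 40 uM arachidonic acid, 30 min RT; Fe-XO 30 min; A573/A405 ratio as read-out.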
p53ts 39C tox = kills p53ts cells at the nonpermissive temperature; H1299-p53A138V viability at 39C, ATP luminescence, 24 h; 130,000 tested, 1.5% active; Potency, µM (series often up to 46.1 µM), most hits filed as cytotoxic; note: nearly all actives have a fitted effect of over 55% in size
HPGD block = HPGD (human) dehydrogenase inhibition. P15428. purified HPGD, NADH fluorescence kinetic, PGE2 substrate. Potency, µM, usual class: inhibitors. 150,000 tested, 4.3% active. AID 894; active = well fitted inhibition curve with a large enough effect, not every such curve was filed as active; inconclusive = small, poorly fitted or top-dose-only effect, or another doubt; inactive = no such curve, though single readings can be large or run the other way
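NADH formation kinetics: reaction with 30 uM PGE2 and 1 mM NAD+ (final), 20 nM enzyme, Tris-HCl pH 8 with Tween 20, after 15 min compound preincubation at room temperature. Fluorescence change, last versus first of five reads.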
Numbers stand for hits; i = inactive; ? = inconclusive; nt = no result given; [ ] = remark or other dose. Rows were chosen to be rich in hits. Some 4.4% of all compounds tested hit in one or more screens of this group. Unless noted, calls come from the whole dose curve; as a rule, active = well fitted curve in the direction sought with a large enough effect; inconclusive = small, poorly fitted or top-dose-only effect, or another doubt; inactive = no such curve, though single readings can be large; an effect the other way counts as inactive or inconclusive.

SMILES | p53ts 32C kill | 12-hLO inh | p53ts 39C tox | HPGD block
COc1ccc(-n2c(C)nc3cc(C(=O)O)ccc32)cc1 | nt | i | nt | i
CCC1CN(C(=O)N2CCC(C(=O)NCCN(CC)CC)CC2)c2ccccc2O1 (stereo unspecified) | i | nt | i | nt
CC(C)(C)c1ccc(C(=O)Nc2onc3c2CCCC3)cc1 | 12.6µM | nt | 12.6µM | nt
O=C(CSc1ccc2nnc(-c3ccc(Cl)cc3)n2n1)N1CCc2ccccc21 | nt | i | nt | 14µM
O=C(C1Cc2ccccc2O1)N1CCCCC1 (stereo unspecified) | i | i | i | 25µM
CCC12CN3CC(C)(CN(C1)C3c1ccccc1C)C2=O (stereo unspecified) | i | nt | i | nt
O=C(COc1ccc(Cl)cc1Cl)Nc1ccc(C(=O)OC2CCCCC2)cc1 | i | nt | i | nt
COc1ccc(OC)c(N(CC(=O)Nc2cccnc2)S(=O)(=O)c2ccc(C)cc2)c1 | nt | i | nt | 7.1µM
Cc1onc(-c2ccccc2Cl)c1C(=O)Nc1ccc(CN2CCCC2)cc1 | i | i | i | i
Cc1nnc(Nc2ccc(C(=O)N3CCOCC3)cc2)c2ccccc12 | i | i | i | 15.8µM
CC(=O)c1ccc(Oc2ncnc3sccc23)c(CN2CCOCC2)c1 | i | i | i | 25.1µM
CCOc1cc(/C=C2\C(=O)N(c3ccc(C(N)=O)cc3)N=C2C)ccc1OC(=O)c1cccs1 | nt | i | nt | 7.08µM
O=C(NCCO)c1ccc(CSc2nc3ccccc3[nH]2)cc1 | nt | i | nt | 25µM
CCOC(=O)c1ccc(NS(=O)(=O)c2ccc3[nH]c(=O)[nH]c3c2)cc1 | i | i | i | 28µM
CN(Cc1ccccc1)C(=O)c1ccc2c(c1)OCO2 | i | i | i | 14µM
COc1ccccc1-c1cc(C(F)(F)F)nc(S(=O)(=O)CCCC(=O)N2CCCCC2C)n1 (stereo unspecified) | ? | i | ? | ?
Cc1ccc(CN2CCN(C3CCN(S(=O)(=O)N(C)C)CC3)C(=O)C2=O)cc1 | i | nt | i | nt
Clc1cccc(-c2nn3c(Cn4cnc5ccccc54)nnc3s2)c1 | i | i | i | 25µM
Cc1cccc(NC(=S)NNC(=S)NCc2ccccc2)c1 | nt | i | nt | ?
COCCNC(=O)c1noc2c1CCc1cc(OC)ccc1-2 | i | i | ? | 25.1µM
Cc1ccc2oc(-c3ccccc3)c(C(=O)O)c(=O)c2c1 | nt | i | nt | 14.1µM
O=C(O)CCNC(=O)c1ccc(Br)o1 | i | i | i | i
O=C(O)c1cccc(N2CCCC2=O)c1 | i | i | i | 20µM
COc1cccc(CNC(=O)CN2C(=O)N(c3c(C)cccc3C)S(=O)(=O)c3ccccc32)c1OC | i | nt | i | nt
O=[N+]([O-])c1cc2c(cc1/C=N/n1c(-c3ccccc3)n[nH]c1=S)OCO2 | nt | i | nt | 3.16µM
SMILES | p53ts 32C kill | 12-hLO inh | p53ts 39C tox | HPGD block
COc1ccc(C(=O)NCC(c2cccnc2)N2CCN(c3ccccc3)CC2)cc1OC (stereo unspecified) | 10µM | i | ? | i
CC(C)(C)c1[nH]c2ccccc2c1/C=N/O | nt | i | nt | 2µM
Cc1ccc2nc(-c3cccnc3)c(Nc3ccc(C(C)C)cc3)n2c1 | i | nt | i | nt
O=C(NCc1ccccc1)c1cccc(N2CCCS2(=O)=O)c1 | i | nt | i | nt
COc1ccc(NC(=O)CSc2nnc(-c3ccccn3)n2N)cc1 | i | i | i | i
C=CCn1c(NC(=O)CC)c(C(=O)OCC)sc1=S | nt | i | nt | 20µM
Clc1ccccc1-c1nnc2sc(C3COc4ccccc4O3)nn12 (stereo unspecified) | i | i | i | 20µM
CCC(CO)Nc1ncnc2c1cnn2-c1ccc(C)cc1 (stereo unspecified) | ? | nt | 15.8µM | nt
Cc1cccc(CCNC(=O)c2ccc(CSCc3cccc(Cl)c3)o2)c1 | i | nt | i | nt
CS(=O)(=O)N(Cc1ccccc1)c1ccc(C(=O)NCC2CCCO2)cc1 (stereo unspecified) | nt | i | nt | i
CC1CCCCC1NC(=O)COC(=O)c1ccc2c(c1Cl)C(=O)c1ccccc1C2=O (stereo unspecified) | nt | i | nt | 15.8µM
Cc1ccc(C(=O)CSc2nsc(C)c2C#N)cc1 | nt | i | nt | 22µM
COc1cc2ccccc2cc1C(=O)Nc1ccc(N2CCN(C)CC2)cc1 | ? | i | 13µM | i
COc1ccc(CNc2nc3c(-c4cccc(F)c4)nnn3c3ccccc23)cc1 | ? | nt | 13µM | nt
CCOC(=O)CCCCC(=O)c1[nH]c(=O)[nH]c1CSc1nc(-c2ccccc2)c(C#N)c(=O)[nH]1 | i | i | i | 20µM
COc1ccc(-c2[nH]nc3c2C(c2ccoc2)C(C#N)=C(N)O3)cc1 (stereo unspecified) | i | i | i | 12.6µM
COc1ccc(-c2n[nH]c(C)c2-c2ccc(Cl)cc2)c(O)c1 | nt | ? | nt | i
c1ccc(-c2nnc(CN3CCN(c4ccccc4)CC3)o2)cc1 | i | nt | i | nt
CN(C)C(=O)/N=N/C(=O)N(C)C | nt | nt | nt | i
CCN=C1SC(C(=O)Nc2cccc(C)c2)CC(=O)N1CC (stereo unspecified) | nt | i | nt | i
CC1CCN(c2ccc(NC(=O)c3cccc(Cl)c3)cc2C(=O)O)CC1 | i | nt | i | nt
Cc1ccc(C2=Nc3ccccc3N(CC(=O)NCc3ccc(Cl)cc3)C(=O)C2)cc1C | i | nt | i | nt
CCC(Sc1nnc2c(n1)[nH]c1ccccc12)C(=O)Nc1nnc(C(C)C)s1 (stereo unspecified) | ? | nt | 10µM | nt
Cc1cccc(N2CCN(c3ncnc4onc(-c5ccc(F)cc5)c34)CC2C)c1 (stereo unspecified) | i | nt | i | nt
Cc1ccc(NC(=O)c2ccc(F)c(S(=O)(=O)N3CCc4ccccc4C3)c2)cc1F | i | nt | i | nt
Oc1cc2c(cc1O)[C@H]1c3ccc(O)c(O)c3OC[C@@]1(O)C2 | i | i | i | 13µM
CCOC(=O)c1c(NC(C)=O)c2c3c(sc2n1Cc1ccc(Cl)cc1)CCCC3 | i | nt | i | nt
